Measurements published in PubChem BioAssay (EPA / NIEHS).
Calls of active or inactive are those of the source. Rule for the calls: active = hit-call score of the fitted dose curve at least 0.9, where 1 is the maximum; inactive = score below 0.9.

assay: CCTE_Shafer_MEA_acute_burst_percentage_mean: CCTE's Neural Acute Assay for Percentage of Spikes in a Burst, Shafer Lab (AID 2284017);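 for AC50: curve fitted for loss of signal so potency reflects decreased burst percentage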
Description: CCTE_Shafer_MEA_acute assay is conducted using Axion Biosystems 48 well microelectrode array (MEA) plates and Maestro recording system. Each well of the MEA plate contains a grid of 16 microelectrodes embedded in the culture surface. Electrically active cells, such as neurons, can be cultured over the electrodes, and electrical activity in these cells can be recorded extracellularly. The spontaneous firing of neurons is captured from each electrode on a microsecond timescale providing both temporally and spatially precise data. […] The CCTE_Shafer_MEA_acute assay uses primary cultures of rat cortical neurons. As these cultures mature over time, neural networks develop functional activity and form cohesive networks in which electrical activity can be highly coordinated. Baseline 40-minute recordings are made on days post-plating 13 or 15, followed by a secondary 40-minute recording after chemical exposure.CCTE_Shafer_MEA_acute_burst_percentage_mean is a component of the CCTE_Shafer_MEA_acute assay. It measures the percentage of spikes (action potential firing) in a single-electrode burst (temporally-clustered groups of spikes) as the number of spikes in bursts divided by the total number of spikes during a recording in a microelectrode array (MEA) using Axion Biosystems Maestro 768 channel amplifier with the AxIS adaptive spike detector. The average of the burst percentages across electrodes is calculated to report a well-level value. The recordings before and after chemical treatment are used to calculate a percent change in the mean burst percentage in each well.Data from the assay component CCTE_Shafer_MEA_acute_burst_percentage_mean was analyzed into 1 assay endpoint. This assay endpoint, CCTE_Shafer_MEA_acute_burst_percentage_mean, was analyzed in the negative analysis fitting direction relative to DMSO as the negative control and baseline of activity. Using a type of functional reporter, gain or loss-of-signal activity can be used to understand electrical activity.
Spontaneous activity in the cortical cultures was recorded using an Axion Biosystems Maestro 768 channel amplifier and Axion Integrated Studios (AxIS) v1.8 (or later) software. The amplifier recorded from all channels simultaneously (gain = 1200 x; sampling rate = 12.5 kHz/channel): raw signals were filtered with a Butterworth band-pass filter (300-5000 Hz), which filters out slower local field potentials leaving only fast potentials, i.e., "spikes", arising from extracellular currents associated with action potentials (Pine 2006; Wheeler and Nam 2011). On-line spike detection of filtered signals was conducted with the AxIS adaptive spike detector, using a threshold of 8x the root mean squared (rms) noise on each channel. Any electrodes with rms noise levels greater than 5 uV were grounded (e.g., no data were recorded). Once grounded, an electrode was grounded for the duration of the experiment. All recordings were conducted at 37 C. Wells were deemed usable if on the day of the exposure >/= 10 electrodes were active (defined as >/= 5 spikes/min). On DIV 13 or 15, a minimum of three wells from one cortical culture preparation were treated with each compound (0.03-40 uM). Prior to recording baseline activity, each mwMEA plate was placed in the Maestro at 37 C and allowed to sit for 20 min while firing rates stabilized. Baseline activity (40 min) was recorded before the addition of each compound. An additional 40 min of spontaneous activity was recorded in the presence of each compound. Changes in network parameters relative to baseline were assessed following compound treatment.

Q: Which AC50 does the source give for `Cc1ccccc1OP(=O)(Oc1ccccc1C)Oc1ccccc1C` here?
A: 26.3 µM (active)

Q: With `OCCCCO` as the compound, how does the outcome read?
A: inactive

Q: With `CC(C)[C@@H](Nc1ccc(C(F)(F)F)cc1Cl)C(=O)OC(C#N)c1cccc(Oc2ccccc2)c1` (stereo not given in full) as the compound, how does the AC50 read?
A: 0.62 µM (active)

Q: Which AC50 does the source give for `CC(C)(C)c1ccccc1O` here?
A: 20 µM (active)

Q: Which AC50 does the source give for `CC1(C)[C@H](C(=O)O[C@H](C#N)c2cccc(Oc3ccccc3)c2)[C@@H]1/C=C(\Cl)C(F)(F)F` here?
A: 0.841 µM (active)

Q: With `O=C(Cc1ccccc1)OCCc1ccccc1` as the compound, how does the outcome read?
A: inactive

Q: For `Oc1cc(Cl)c(Cl)cc1Cl`, which AC50 is on record?
A: 36.5 µM (active)

Q: For `N#Cc1cccnc1`, which outcome is on record?
A: inactive

Q: For `CCCCCCCCCCCCc1cccc(S(=O)(=O)O)c1`, which outcome is on record?
A: inactive

Q: For `Cc1cc(C(F)(C(F)(F)F)C(F)(F)F)ccc1NC(=O)c1cccc(I)c1C(=O)NC(C)(C)CS(C)(=O)=O`, which AC50 is on record?
A: 5.38 µM (active)

Q: For `Clc1cccc(Cl)c1Cl`, which outcome is on record?
A: inactive

Q: Which outcome does the source give for `CN(C)C(=S)S` here?
A: inactive

Q: With `CCCCOC(=O)COC(=O)c1ccccc1C(=O)OCCCC` as the compound, how does the outcome read?
A: inactive

Q: For `Oc1ccc(Cc2ccc(O)cc2)cc1`, which outcome is on record?
A: inactive

Q: With `CS(=O)(=O)c1ccc(C(=O)C2C(=O)CCCC2=O)c(Cl)c1COCC(F)(F)F` as the compound, how does the outcome read?
A: inactive
